# Assay results taken from PubChem BioAssay (NCI).
# Where “and” joins values, the source holds several entries; their conditions need not be identical. Equal values may be shown once. The panel holds about 83,000 compounds, 20% with a hit somewhere; the sample as a whole holds those more often.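 For each line, cells grew in 96-well plates with the test compound present at a single concentration for 48 hours.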 Values without a mark were called inactive.
# Test system: SK-OV-3 ovarian
# Test: NCI-60 one-dose screen, 48 h (100 = growth as untreated, 0 = no growth, -100 = all killed)
# Conditions: 10 µM
# Procedure: Growth inhibition of the SK-OV-3 human tumor cell line is measured as a screen for anti-cancer activity. Cells are grown in 96 well plates and exposed to the test compound for 48 hours. Compounds are tested at a single concentration, which is 10^-5 M for most compounds. The reported endpoint is percent growth (GI% or GIPRCNT), where numbers from 0 - 100% represent growth inhibition, and numbers from -100% - 0 represent cell death. For example, a value of 40 represents 60% growth inhibition. A value of 0 means no net growth occurred over the course of the experiment. A value of -40 indicates 40% of cells at the beginning of the experiment died by the end of the experiment. A value of -100 means all cells are dead at the end of the experiment.
# NCI-60 Human Tumor Cell Lines Screen was performed using the standard one-dose NCI protocol, which is described in more detail at https://dtp.cancer.gov/discovery_development/nci-60/default.htm.
# Compounds with GIPRCNT values below 10 were considered active. Activity score was based on GIPRCNT using the following formula: […]
# Score is 0 for GIPRCNT values of 100 or above, 50 for GIPRCNT values of 0, and 100 for GIPRCNT values of -100.
row,Compound,growth [%]
1,CS/C(=C\c1ccc(C(=O)c2ccc(C)cc2)n1C)S(C)=O (stereo not given),103

# Same assay, conditions: 10 µM unless noted
row,Compound,growth
1,Cc1c(Cl)cc(Cl)c(N)c1Cl,101%
2,CCN(CC)CCNC(=O)c1ccc(NCN2C(=O)NC(c3ccccc3)(c3ccccc3)C2=O)cc1,123% and 90.9%
3,CS(=O)(=O)OCC1NC(=O)C(COS(C)(=O)=O)NC1=O (stereo not given),107% and 120%
4,OCCSc1ccc(Cl)cc1,112% and 86.9%
5,CC1(C)CC(=O)NC1=O,104%
6,Cc1ccc(C(=O)c2ccc(C)cc2)cc1,101% and 107%
7,CCCCCCC(C)CC1=C(O)c2ccccc2C(=O)C1=O (stereo not given),78%
8,Cc1cccc(Cl)c1N,113%
9,COc1ccc(C(=O)C(O)c2ccc(OC)cc2)cc1 (stereo not given),106% and 101%
10,CCCCCCCCCCCCCCCCC(=O)O,116%
11,NCCSSC/C=C\CSSCCN,99.8%
12,CCN(CC)C(CC(=O)c1ccccc1)C(=O)c1ccccc1 (stereo not given),114%
13,COc1cc(NCCCCCCCNC(C)C)c2nccc(C)c2c1,93.8% and 72.9%
14,O=C(/C=C/C=C/c1ccc2c(c1)OCO2)N1CCCCC1,101% and 102%
15,C=CCN1C(=O)c2ccccc2C1=O,105%
16,Nc1ccc2ccc(NS(=O)(=O)N3CCCCC3)cc2c1,31.8%
17,COc1ccc(CCl)c(C)c1OC,110%
18,COC(=O)CCOc1ccccc1,106%
19,O=C1c2ccccc2C(c2ccccc2)C1c1ccccc1 (stereo not given),93.5%

row,Compound,growth
1,CN(C)CC(CN(C)C)C(O)c1ccccc1 (stereo not given),103%
2,COC(=O)c1nc(=S)[nH]c(C(=O)OC)c1C(=O)c1ccccc1,111%
3,O=C(O)c1ccc2c3ccc(C(=O)O)c4c(C(=O)O)ccc(c5ccc(C(=O)O)c1c25)c43,107%
4,C/C=C(/C(=O)NC(N)=O)C(C)C,99.4%
5,CCOC(=O)C(N)Cc1cc(I)c(O)c(I)c1 (stereo not given),107% and 96.6%
6,CC(=O)C[n+]1ccccc1Sc1ccc(Cl)cc1,109%
7,Nc1ccc(O)c(C(=O)O)c1,105% and 106% and 119%
8,Oc1cccnc1CN1CCOCC1,101% and 105%
9,O=C1c2ccccc2CN1c1ccccc1,105%
10,Cc1ccc(N)cc1S(=O)(=O)O,106% and 116%
11,NNc1ncnc2cccc(Cl)c12,94.4%
12,O=S(=O)(O)c1ccc2cc(O)ccc2c1,104%
13,Cc1cc2ccccc2c2cc3ccccc3cc12,90.6%
14,O=C1C(=O)c2ccccc2C(O)=C1CC=C(Cl)Cl,73.9% and 58.4%
15,O=C(O)Cc1cc(=O)[nH]n(-c2ccccc2)c1=O,98%
16,O=C1C2=C(Nc3cc(Cl)ccc3N2)OC1c1c[nH]c2ccc(COc3ccccc3)cc12 (stereo not given),26.7%
17,CC(=O)Nc1cscc1NC(C)=O,103%
18,Cc1nc2c(=O)[nH]c(=S)[nH]c2[nH]c1=O,112% and 107%
19,OCc1cccc(F)c1,91.7%

# Same assay, conditions: 100 µM
row,Compound,growth [%]
1,CS/C(=C\c1ccc(C(=O)c2ccc(C)cc2)n1C)S(C)=O (stereo not given),87.6
